# Measurements published in ChEMBL document CHEMBL1961873, “Compounds: GSK PKIS; Assays: Nanosyn kinase panel” (2012).
# Columns and labels:
# [1] = molecular target: Ribosomal protein S6 kinase alpha-6 (Homo sapiens) (UniProt Q9UK32); conditions: at 1 µM;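 note: each value is a mean inhibition of RSK4 from a GSK PKIS panel screen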
# [2] = molecular target: T1, Serine/threonine-protein kinase Sgk1 (Homo sapiens) (UniProt O00141); conditions: at 0.1 µM
# T1 sequence (whole entry): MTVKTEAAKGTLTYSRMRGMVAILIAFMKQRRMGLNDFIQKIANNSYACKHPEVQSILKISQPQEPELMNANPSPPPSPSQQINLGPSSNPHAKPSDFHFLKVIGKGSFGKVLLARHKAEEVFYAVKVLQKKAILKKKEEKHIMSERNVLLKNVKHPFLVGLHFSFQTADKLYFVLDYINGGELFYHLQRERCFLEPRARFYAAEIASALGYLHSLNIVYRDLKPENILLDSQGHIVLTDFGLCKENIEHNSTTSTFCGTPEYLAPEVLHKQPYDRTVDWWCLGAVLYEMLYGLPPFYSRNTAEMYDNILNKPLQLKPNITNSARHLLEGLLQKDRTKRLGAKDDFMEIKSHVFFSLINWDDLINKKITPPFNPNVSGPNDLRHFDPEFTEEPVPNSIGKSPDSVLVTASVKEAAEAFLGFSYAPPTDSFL
# [3] = molecular target: T1, Serine/threonine-protein kinase Sgk1 (Homo sapiens); conditions: at 1 µM
# [4] = molecular target: T2, Serine/threonine-protein kinase Sgk2 (Homo sapiens) (UniProt Q9HBY8); conditions: at 0.1 µM
# T2 sequence (whole entry): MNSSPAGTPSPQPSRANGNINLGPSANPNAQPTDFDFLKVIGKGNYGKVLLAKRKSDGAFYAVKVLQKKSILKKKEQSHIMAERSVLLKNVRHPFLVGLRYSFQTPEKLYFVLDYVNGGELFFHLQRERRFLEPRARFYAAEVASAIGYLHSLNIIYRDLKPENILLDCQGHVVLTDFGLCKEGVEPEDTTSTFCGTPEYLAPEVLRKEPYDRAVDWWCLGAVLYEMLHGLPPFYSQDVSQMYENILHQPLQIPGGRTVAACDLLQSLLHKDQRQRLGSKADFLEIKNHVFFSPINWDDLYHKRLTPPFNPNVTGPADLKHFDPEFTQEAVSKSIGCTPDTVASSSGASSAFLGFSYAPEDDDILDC
# [5] = molecular target: T2, Serine/threonine-protein kinase Sgk2 (Homo sapiens); conditions: at 1 µM
# [6] = molecular target: T3, Serine/threonine-protein kinase Sgk3 (Homo sapiens) (UniProt Q96BR1); conditions: at 0.1 µM
# T3 sequence (whole entry): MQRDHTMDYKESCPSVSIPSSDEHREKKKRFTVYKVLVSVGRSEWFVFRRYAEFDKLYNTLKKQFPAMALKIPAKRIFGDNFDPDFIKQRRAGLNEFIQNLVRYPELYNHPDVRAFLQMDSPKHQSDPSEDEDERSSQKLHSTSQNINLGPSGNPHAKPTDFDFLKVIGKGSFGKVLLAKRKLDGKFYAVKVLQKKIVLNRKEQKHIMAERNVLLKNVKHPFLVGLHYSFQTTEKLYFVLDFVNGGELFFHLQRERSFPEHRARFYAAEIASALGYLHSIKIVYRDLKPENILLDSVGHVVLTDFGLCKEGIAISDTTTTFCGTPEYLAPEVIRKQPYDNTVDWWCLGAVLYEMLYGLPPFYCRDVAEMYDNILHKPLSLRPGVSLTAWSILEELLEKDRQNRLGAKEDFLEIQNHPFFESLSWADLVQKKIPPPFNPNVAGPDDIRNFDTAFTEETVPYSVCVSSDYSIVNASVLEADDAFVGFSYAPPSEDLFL
# [7] = molecular target: T3, Serine/threonine-protein kinase Sgk3 (Homo sapiens); conditions: at 1 µM
# [8] = molecular target: 5'-AMP-activated protein kinase catalytic subunit alpha-1 (Homo sapiens) (UniProt Q13131); conditions: at 0.1 µM
# [9] = molecular target: 5'-AMP-activated protein kinase catalytic subunit alpha-1 (Homo sapiens) (UniProt Q13131); conditions: at 1 µM
# [10] = molecular target: 5'-AMP-activated protein kinase catalytic subunit alpha-2 (Homo sapiens) (UniProt P54646); conditions: at 0.1 µM
# [11] = molecular target: 5'-AMP-activated protein kinase catalytic subunit alpha-2 (Homo sapiens) (UniProt P54646); conditions: at 1 µM
# [12] = molecular target: T4, NUAK family SNF1-like kinase 1 (Homo sapiens) (UniProt O60285); conditions: at 0.1 µM
# T4 sequence (whole entry): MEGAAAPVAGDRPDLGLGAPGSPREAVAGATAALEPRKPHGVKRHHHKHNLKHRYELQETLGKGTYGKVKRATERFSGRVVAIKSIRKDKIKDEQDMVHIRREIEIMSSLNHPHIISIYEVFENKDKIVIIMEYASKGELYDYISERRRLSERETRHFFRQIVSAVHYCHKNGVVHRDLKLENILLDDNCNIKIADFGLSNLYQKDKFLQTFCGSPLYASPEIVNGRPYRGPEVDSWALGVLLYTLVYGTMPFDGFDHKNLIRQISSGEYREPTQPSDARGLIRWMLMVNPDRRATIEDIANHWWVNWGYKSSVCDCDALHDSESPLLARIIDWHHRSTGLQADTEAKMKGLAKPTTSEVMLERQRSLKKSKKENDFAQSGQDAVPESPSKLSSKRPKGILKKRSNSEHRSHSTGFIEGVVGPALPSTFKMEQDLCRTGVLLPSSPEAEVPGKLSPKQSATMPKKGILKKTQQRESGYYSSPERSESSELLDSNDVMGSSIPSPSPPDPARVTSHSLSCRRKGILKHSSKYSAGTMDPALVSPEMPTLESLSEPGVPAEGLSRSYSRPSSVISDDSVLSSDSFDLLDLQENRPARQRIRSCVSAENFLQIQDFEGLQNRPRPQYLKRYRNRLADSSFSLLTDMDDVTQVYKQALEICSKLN
# [13] = molecular target: T4, NUAK family SNF1-like kinase 1 (Homo sapiens); conditions: at 1 µM
# [14] = molecular target: T5, Serine/threonine-protein kinase BRSK1 (Homo sapiens) (UniProt Q8TDC3); conditions: at 0.1 µM
# T5 sequence (whole entry): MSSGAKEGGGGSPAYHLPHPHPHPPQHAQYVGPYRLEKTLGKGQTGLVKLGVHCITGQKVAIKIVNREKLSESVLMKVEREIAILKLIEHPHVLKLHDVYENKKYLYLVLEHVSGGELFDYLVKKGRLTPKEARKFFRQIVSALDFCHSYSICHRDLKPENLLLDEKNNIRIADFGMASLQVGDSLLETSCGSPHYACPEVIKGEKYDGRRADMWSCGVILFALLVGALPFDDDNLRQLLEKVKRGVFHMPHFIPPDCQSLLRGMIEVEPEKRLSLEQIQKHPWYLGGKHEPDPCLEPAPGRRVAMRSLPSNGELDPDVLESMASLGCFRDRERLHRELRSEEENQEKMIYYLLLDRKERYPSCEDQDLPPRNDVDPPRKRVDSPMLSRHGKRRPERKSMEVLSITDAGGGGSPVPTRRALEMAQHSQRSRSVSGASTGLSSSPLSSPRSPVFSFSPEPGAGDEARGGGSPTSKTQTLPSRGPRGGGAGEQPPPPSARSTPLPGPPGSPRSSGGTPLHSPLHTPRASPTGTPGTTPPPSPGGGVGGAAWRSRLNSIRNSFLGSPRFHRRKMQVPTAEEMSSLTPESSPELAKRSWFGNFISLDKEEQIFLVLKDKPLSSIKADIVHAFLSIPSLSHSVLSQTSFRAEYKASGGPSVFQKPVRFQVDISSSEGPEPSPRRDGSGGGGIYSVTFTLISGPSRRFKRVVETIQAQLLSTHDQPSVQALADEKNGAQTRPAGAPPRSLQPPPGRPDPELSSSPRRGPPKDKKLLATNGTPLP
# [15] = molecular target: T5, Serine/threonine-protein kinase BRSK1 (Homo sapiens); conditions: at 1 µM
# [16] = molecular target: T6, Serine/threonine-protein kinase BRSK2 (Homo sapiens) (UniProt Q8IWQ3); conditions: at 0.1 µM
# T6 sequence (whole entry): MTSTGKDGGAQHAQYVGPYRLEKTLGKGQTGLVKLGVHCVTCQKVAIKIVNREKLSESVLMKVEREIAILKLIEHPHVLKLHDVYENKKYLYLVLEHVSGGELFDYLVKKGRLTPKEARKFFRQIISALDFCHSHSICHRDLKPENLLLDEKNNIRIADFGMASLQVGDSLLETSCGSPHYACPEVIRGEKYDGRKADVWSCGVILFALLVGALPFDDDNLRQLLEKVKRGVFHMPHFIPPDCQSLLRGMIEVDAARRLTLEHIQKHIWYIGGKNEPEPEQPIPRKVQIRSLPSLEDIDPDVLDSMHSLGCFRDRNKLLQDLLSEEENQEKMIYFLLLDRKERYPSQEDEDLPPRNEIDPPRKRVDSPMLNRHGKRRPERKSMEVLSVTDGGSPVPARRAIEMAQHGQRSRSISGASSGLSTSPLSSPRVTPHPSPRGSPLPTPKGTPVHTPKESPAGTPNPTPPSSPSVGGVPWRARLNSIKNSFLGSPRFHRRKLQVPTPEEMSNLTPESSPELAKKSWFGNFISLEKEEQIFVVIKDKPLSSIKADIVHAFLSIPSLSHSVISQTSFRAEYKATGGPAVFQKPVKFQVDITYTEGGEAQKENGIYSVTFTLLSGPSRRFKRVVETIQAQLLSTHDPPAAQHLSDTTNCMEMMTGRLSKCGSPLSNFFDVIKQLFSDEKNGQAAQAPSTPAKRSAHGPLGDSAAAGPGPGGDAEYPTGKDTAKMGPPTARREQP
# [17] = molecular target: T6, Serine/threonine-protein kinase BRSK2 (Homo sapiens); conditions: at 1 µM
# [18] = molecular target: Calcium/calmodulin-dependent protein kinase type 1D (Homo sapiens) (UniProt Q8IU85); conditions: at 0.1 µM
# [19] = molecular target: Calcium/calmodulin-dependent protein kinase type 1D (Homo sapiens) (UniProt Q8IU85); conditions: at 1 µM
# [20] = molecular target: Calcium/calmodulin-dependent protein kinase type II subunit alpha (Homo sapiens) (UniProt Q9UQM7); conditions: at 0.1 µM;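 note: reported values are averages (mean inhibition of CAMK2A)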
# Calcium/calmodulin-dependent protein kinase type II subunit alpha (Homo sapiens), sequence (Q9UQM7 whole entry): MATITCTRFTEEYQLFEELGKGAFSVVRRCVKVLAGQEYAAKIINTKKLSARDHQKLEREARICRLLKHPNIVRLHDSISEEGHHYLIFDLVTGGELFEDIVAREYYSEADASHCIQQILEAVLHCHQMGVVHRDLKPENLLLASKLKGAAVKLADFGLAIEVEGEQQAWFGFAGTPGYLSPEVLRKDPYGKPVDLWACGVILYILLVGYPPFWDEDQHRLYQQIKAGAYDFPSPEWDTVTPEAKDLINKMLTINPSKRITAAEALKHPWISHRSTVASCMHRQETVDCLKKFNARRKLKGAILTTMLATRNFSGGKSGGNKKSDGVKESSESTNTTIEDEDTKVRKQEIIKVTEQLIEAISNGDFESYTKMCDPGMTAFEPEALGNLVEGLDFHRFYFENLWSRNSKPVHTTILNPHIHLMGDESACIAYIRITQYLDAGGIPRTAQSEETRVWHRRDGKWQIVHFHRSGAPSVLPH
# 5'-AMP-activated protein kinase catalytic subunit alpha-1 (Homo sapiens), sequence (Q13131 whole entry, looked up): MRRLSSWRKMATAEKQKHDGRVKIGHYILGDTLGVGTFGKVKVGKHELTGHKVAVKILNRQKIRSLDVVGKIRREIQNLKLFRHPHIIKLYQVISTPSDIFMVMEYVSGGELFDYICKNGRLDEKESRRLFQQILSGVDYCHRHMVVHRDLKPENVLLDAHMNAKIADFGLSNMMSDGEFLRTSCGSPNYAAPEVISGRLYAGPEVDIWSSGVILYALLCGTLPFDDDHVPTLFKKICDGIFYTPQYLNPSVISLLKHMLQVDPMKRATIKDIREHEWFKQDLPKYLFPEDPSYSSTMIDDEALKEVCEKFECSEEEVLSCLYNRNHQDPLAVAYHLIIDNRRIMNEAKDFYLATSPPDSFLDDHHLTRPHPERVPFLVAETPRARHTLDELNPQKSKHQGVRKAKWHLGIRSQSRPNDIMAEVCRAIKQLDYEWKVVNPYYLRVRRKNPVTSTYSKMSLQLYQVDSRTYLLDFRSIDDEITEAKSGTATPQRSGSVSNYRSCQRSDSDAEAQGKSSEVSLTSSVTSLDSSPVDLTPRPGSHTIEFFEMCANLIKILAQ
# Calcium/calmodulin-dependent protein kinase type 1D (Homo sapiens), sequence (Q8IU85 whole entry, looked up): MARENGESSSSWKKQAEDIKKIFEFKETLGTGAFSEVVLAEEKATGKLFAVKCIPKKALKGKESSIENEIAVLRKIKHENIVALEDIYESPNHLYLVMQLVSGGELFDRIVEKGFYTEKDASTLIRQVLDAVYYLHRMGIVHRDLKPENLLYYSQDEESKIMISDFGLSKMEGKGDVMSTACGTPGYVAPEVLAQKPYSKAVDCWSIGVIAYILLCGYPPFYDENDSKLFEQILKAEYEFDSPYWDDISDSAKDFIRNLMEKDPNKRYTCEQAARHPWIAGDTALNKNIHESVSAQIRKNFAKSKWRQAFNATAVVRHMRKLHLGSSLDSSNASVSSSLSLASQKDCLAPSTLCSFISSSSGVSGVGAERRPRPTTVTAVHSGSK
# Ribosomal protein S6 kinase alpha-6 (Homo sapiens), sequence (Q9UK32 whole entry): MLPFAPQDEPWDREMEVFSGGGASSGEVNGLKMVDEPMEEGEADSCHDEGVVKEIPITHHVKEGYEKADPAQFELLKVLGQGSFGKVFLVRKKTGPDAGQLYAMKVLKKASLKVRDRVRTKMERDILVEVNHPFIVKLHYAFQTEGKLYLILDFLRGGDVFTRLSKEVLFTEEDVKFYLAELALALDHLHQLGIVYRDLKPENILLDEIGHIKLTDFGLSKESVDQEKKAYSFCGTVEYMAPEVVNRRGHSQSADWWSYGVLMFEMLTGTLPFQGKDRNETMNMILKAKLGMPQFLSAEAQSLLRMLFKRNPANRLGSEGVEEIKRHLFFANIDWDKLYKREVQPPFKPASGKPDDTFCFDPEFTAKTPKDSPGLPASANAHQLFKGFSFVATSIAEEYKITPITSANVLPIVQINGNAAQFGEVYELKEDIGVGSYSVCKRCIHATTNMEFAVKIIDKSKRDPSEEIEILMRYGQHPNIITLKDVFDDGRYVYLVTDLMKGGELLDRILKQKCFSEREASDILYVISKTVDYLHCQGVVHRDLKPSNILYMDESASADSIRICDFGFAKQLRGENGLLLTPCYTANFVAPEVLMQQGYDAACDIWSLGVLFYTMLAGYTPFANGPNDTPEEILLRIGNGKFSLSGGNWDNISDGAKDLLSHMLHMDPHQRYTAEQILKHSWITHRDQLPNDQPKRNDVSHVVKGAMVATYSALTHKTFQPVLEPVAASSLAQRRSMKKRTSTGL
# 5'-AMP-activated protein kinase catalytic subunit alpha-2 (Homo sapiens), sequence (P54646 whole entry, looked up): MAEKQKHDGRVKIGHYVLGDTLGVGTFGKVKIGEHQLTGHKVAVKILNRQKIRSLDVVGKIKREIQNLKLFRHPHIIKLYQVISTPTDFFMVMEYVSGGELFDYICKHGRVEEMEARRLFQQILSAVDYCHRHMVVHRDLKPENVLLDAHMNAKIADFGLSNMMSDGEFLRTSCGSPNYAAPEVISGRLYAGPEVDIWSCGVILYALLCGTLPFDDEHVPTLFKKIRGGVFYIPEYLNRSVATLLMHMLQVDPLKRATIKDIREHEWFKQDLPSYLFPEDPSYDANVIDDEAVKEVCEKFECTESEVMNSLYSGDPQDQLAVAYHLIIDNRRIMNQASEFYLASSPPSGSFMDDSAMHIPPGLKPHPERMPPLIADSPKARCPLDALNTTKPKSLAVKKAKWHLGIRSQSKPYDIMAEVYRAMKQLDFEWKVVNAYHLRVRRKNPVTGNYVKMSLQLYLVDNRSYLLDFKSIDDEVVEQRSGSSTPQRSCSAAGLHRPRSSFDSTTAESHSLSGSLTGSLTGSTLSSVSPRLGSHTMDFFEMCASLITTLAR
Structure (SMILES),inhibition [1] [%],inhibition [2] [%],inhibition [3] [%],inhibition [4] [%],inhibition [5] [%],inhibition [6] [%],inhibition [7] [%],inhibition [8] [%],inhibition [9] [%],inhibition [10] [%],inhibition [11] [%],inhibition [12] [%],inhibition [13] [%],inhibition [14] [%],inhibition [15] [%],inhibition [16] [%],inhibition [17] [%],inhibition [18] [%],inhibition [19] [%],inhibition [20] [%]
CCOc1ccc2c(-c3ccnc(Nc4cc(OC)cc(C(F)(F)F)c4)n3)cnn2n1,0.36,-0.01,1.56,0.96,3.1,1.37,-0.48,0.25,1.28,1.34,3.94,4.52,21.2,0.53,5.51,1.89,6.6,0.33,2.28,-1.52
Cc1cc(O)cc(C)c1/C=C/c1cncc(C(=O)OC(C)(C)C)c1,1.11,1.6,2.22,3.61,4.38,3.8,0.63,2.74,3.91,2.92,4.01,1.92,4.1,0.6,5.15,2.26,3.54,-0.01,1.19,1.37
CS(=O)(=O)CCNCc1ccc(-c2ccc3ncnc(Nc4ccc(OCc5cccc(C(F)(F)F)c5)cc4)c3c2)o1,1.68,2.43,1.63,4.41,2.6,3.89,2.45,1.06,5.76,6.24,3.3,0.13,6.75,4,4.04,4.95,9.19,-0.93,0.88,1.38
OCCCNc1nccc(-c2c(-c3ccc(F)cc3)nn3cc(C(F)(F)F)ccc23)n1,2.38,2.5,1.43,1.44,5.76,1.97,2.06,2.58,1.3,-0.71,3.17,0.07,3.25,1.56,3.4,1.44,3.37,-0.48,3.05,2.38
